Inconclusive results are not listed. The source made the active and inactive calls. The call rests on the fitted dose curve; in most records, active means well fitted inhibition curve with a large enough effect; inconclusive means small, poorly fitted or top-dose-only effect; inactive means no such curve, though single readings can be large or run the other way.

The assay has as its system Zika virus NS2B-NS3 protease (linked). Description: Optimization screen NINDS Rhodamine qHTS for Zika virus inhibitors: Linked NS2B-NS3 protease assay. The settings on record: fluorogenic rhodamine substrate; series mostly up to 105 µM. The text has this:
Avindra Nath, Ph.D., National Institute of Neurological Disorders and Stroke (NINDS), Bethesda, MD
Radhakrishnan Padmanabhan, Ph.D., Georgetown University (GU), Washington D.C.
Zika Virus causes congenital defects, including microcephaly and is associated with Guillain-Barre syndrome, eningoencephalitis and myelitis in infected adult. […] Using a target-based approach, we hope to establish a screening paradigm to uncover novel, cell-active NS2B-NS3 protease (Zika Virus) specific inhibitors from NCATS' collection of small molecules using qHTS.
Four assay panel was created to identify potential Zika Virus inhibitors. Namely, (1) GU unlinked NS2B-NS3 AMC tagged protease qHTS, (2) GU unlinked NS2B-NS3 Rhodamine tagged protease qHTS, (3) NINDS linked NS2B-NS3 AMC tagged protease qHTS, (4) NINDS linked NS2B-NS3 Rhodamine tagged protease qHTS. Active compounds were re-acquired and re-screened to confirm inhibition. Inhibitors were further screened against various confirmatory and counterscreens in dose response format.
Early Translation Branch (ETB)
National Center for Advancing Translational Sciences (NCATS), Rockville, MD
National Institute of Health (NIH), Bethesda, Maryland
For the linked assay, Nath lab (NINDS) provided the purified linked NS2B-NS3 protease which is consists of hydrophilic domain of NS2B linked to the NS3 protease domain by a flexible (-GGGGSGGGG-) linker. Control compound aprotinin is obtained from Thermo Scientific (#78432; Waltham, Massachusetts). Rhodamine110 substrate ([N-Cbz]-Nle-Lys-Arg-Arg-Rhod110-Arg-Arg-Lys-Nle-[N-Cbz]) was purchased from either Genscript or Bachem.
1536-well Protease (Rhodamine110 Substrate) Assay:
Briefly, 3 microL of enzyme (25 nM final concentration), in assay buffer (10 mM Tris-HCl pH 8.0 with 0.01% Tween 20) were dispensed into a 1,536-well solid-bottom black plate (Greiner Bio One, Monroe, NC). Twenty-three nL of compounds (final concentration range 7.28 nM to 114 microM) or control Aprotinin (final concentration range 3.47 nM to 114 microM) were transferred via Wako Pin-tool (Wako Automation, Richmond, VA). Samples were incubated (room temperature, protected from light) for 15 minutes followed by a 1 microL Rhodamine110 substrate addition (1.5 microM final concentration). Plates were then immediately read on a ViewLux High-throughput CCD imager (PerkinElmer, Waltham, MA) equipped with FITC fluorescence optics (480(20) nm excitation, 540(25) nm emission), then incubated (room temperature, protected from light) for 15 minutes (~15% conversion). The change in fluorescence intensity over the 15-minute reaction period was normalized against no-inhibitor and no-enzyme controls and the resulting percent inhibition data were fitted to a 4-parameter Hill equation. Aprotinin was used as intraplate control.
On the technique in general: In qHTS, concentration-response curves come from the screen itself.
As for `N[C@H](C(=O)O)c1ccc(O)cc1`, the Potency result was “inactive”.

Consider `O=c1cc(-c2ccccc2)oc2cc(O)c(O)c(O)c12`, for which the Potency was 4.94 µM (active).

For the compound `CCCCCCCCc1ccc(CCC(N)(CO)CO)cc1`, the Potency is 55.5 µM (active).

For the origin of these results see PubChem BioAssay AID1347155 (National Center for Advancing Translational Sciences (NCATS), 2019).
